Assay outcomes: PubChem, National Center for Advancing Translational Sciences (NCATS)
Most compounds without a hit are left out; they make up all but 3% or so of the library.
Sm TGR block = S. mansoni TGR enzyme inhibition | purified TGR, DTNB reduction, TNB absorbance 405 nm | Potency, µM (titrated, usually from 114 µM), hits mostly inhibitors | 360,000 compounds, 3% hits | AID 485364; also: nearly all actives have a fitted effect of over 60% in size
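First, TGR (20 nM dispensed) and NADPH were mixed with compound. Second, a 15 min room-temperature incubation followed. Third, further NADPH and then DTNB were added to start the reaction. Finally, TNB absorbance was monitored kinetically.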
RE007 growth inh = less growth of the S. pombe RE007 Vpr strain; Potency, µM (series often up to 92.2 µM), most hits filed as inhibitors; 360,000 compounds, 0.21% hits; AID 651644; S. pombe RE007 Vpr strain, BacTiter-Glo ATP luminescence, 24 h; active = well fitted falling curve with a large enough effect; inconclusive = small, poorly fitted or top-dose-only effect; inactive = no such curve, though single readings can be large or run the other way; also: nearly all actives have a fitted effect of over 50% in size
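Fission yeast RE007 carrying one integrated HIV-1 vpr copy, seeded at OD 0.01 in PMG+AL medium with 23 nL pinned compound. Grown 24 h at 30 degrees; viability read by BacTiter-Glo luminescence after 5 min.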
LmPK inh = LmPK (Leishmania mexicana) enzyme inhibition; Q27686; purified LmPK, Kinase-Glo ATP luminescence, 1 h; Potency, µM (doses to about 57.5 µM), usual class: inhibitors; 290,000 compounds, 0.37% hits
Target sequence (Q27686 whole entry, looked up): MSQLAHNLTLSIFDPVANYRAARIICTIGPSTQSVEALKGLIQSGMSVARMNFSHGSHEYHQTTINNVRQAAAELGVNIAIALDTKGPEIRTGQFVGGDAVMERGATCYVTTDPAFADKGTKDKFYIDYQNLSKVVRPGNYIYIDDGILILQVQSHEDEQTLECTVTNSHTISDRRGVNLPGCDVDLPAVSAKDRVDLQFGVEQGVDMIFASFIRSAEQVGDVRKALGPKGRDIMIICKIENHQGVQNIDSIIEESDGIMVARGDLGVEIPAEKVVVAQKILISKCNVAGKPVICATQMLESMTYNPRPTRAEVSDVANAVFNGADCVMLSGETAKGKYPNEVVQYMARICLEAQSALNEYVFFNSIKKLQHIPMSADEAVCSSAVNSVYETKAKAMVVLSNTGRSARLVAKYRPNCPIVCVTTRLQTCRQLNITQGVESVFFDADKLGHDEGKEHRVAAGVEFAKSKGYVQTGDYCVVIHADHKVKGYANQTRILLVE
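Purified LmPK (0.1 nM) converted ADP (0.1 mM) to ATP with PEP (0.5 mM) in imidazole buffer pH 7.2 with KCl and MgCl2, 1 h at room temperature. ATP was read by Kinase-Glo luminescence; data normalized to uninhibited and no-enzyme controls.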
Tb PYK inh = T. brucei pyruvate kinase inhibition. TbPYK enzyme, Kinase-Glo Plus ATP luminescence, 45 min. Potency, µM (series often up to 76.8 µM), most hits filed as inhibitors. 410,000 compounds, 0.12% hits; also: nearly all actives have a fitted effect of over 50% in size
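ADP (130 uM final) triggers the TbPYK reaction after compound addition; incubation is 45 min at room temperature. Kinase-Glo Plus is then added and luminescence imaged. Normalized data are fitted to concentration-effect curves.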
Numbers stand for hits; i = inactive; ? = inconclusive; nt = no result shown; [ ] = remark or other dose. Unless noted, calls follow the shape of the dose curve; as a rule, active = well fitted curve in the direction sought with a large enough effect; inconclusive = small, poorly fitted or top-dose-only effect, or another doubt; inactive = no such curve, though single readings can be large; an effect the other way counts as inactive or inconclusive.

SMILES	Sm TGR block	RE007 growth inh	LmPK inh	Tb PYK inh
CC(C)(C)c1cc(/C=C2\NC(=O)NC2=O)cc(C(C)(C)C)c1O	1.12µM	i	i	i
COc1ccc(/C(C)=N/Nc2ccccc2Cl)c(O)c1	14µM	i	i	i
CCc1ccc(-n2nc(CO)c(C(=O)NCCCc3ccccc3)n2)cc1	i	nt	nt	i
CC1CCC(NC(=O)c2ccc3c(c2)N(Cc2cccc(Cl)c2)C(=O)c2ccccc2S3(=O)=O)CC1 (configuration not stated)	i	nt	nt	i
CC(=O)c1ccc(Nc2nc3c(S(=O)(=O)c4ccccc4)nnn3c3ccc(Cl)cc23)cc1	i	nt	nt	i
CC(C)CN1CC2(CCN(C(=O)c3csnn3)CC2)C1	nt	nt	nt	i
CCN(CC)C(=O)c1cccnc1	nt	nt	nt	i
CC(=C\C(=O)O)/C(=C/c1ccco1)C(=O)O	?	i	i	i
O=S(=O)(NCCN1CCOCC1)c1ccc2ccccc2c1	nt	i	nt	i
COc1ccc(C(C)=O)cc1COC(=O)c1cc(C)nc2ccccc12	3.55µM	i	i	i
COC(=O)c1ccc(C(=O)OC)c(NC(=O)/C=C/C(=O)O)c1	10µM	i	i	i
O=C1C2C3C=CC(C3=C3CCCCC3)C2C(=O)N1c1ccccc1 (configuration not stated)	16µM	35µM	i	i
Cc1cc(C)n2c(=O)c3ccc(Cl)cc3nc2c1C#N	i	i	i	i
COc1ccc(CNC(=O)C2Cc3ccccc3CN2C(=O)c2ccco2)cc1 (configuration not stated)	i	i	i	i
COc1ccc(CNC(=O)C(c2ccncc2)N(C(=O)Cc2cccs2)c2ccccc2)cc1 (configuration not stated)	i	i	i	i
O=C(Cn1sc2ccccc2c1=O)Nc1ccc(F)cc1	nt	i	nt	?
CN(C)c1ccc(/C=N/N2CCN(Cc3ccccc3Cl)CC2)cc1	i	i	i	i
CC[n+]1c(/C=C/Nc2ccccc2)oc2ccc(OC)cc21	nt	i	i	i
CCCc1nn2c(C)c(-c3ccccc3)nc2s1	i	nt	nt	i
Cc1c(NC(=O)c2ccc(-c3cccc([N+](=O)[O-])c3)o2)cccc1-c1nc2cc(Cl)ccc2o1	35µM	nt	nt	i
COc1ccc(OC)c(CNC(=O)CN2N=C(c3ccc(Cl)cc3)CCC2=O)c1	i	nt	nt	i
Cc1ccc([N+](=O)[O-])cc1NC(=S)NC(=O)C(C)(C)C	44.7µM	i	i	i
Cc1ccc2nc(N3CCC(C(=O)N4CCN(c5cccc(Cl)c5)CC4)CC3)[nH]c2c1	i	nt	nt	i[15.4 µM]
FC(F)(F)c1cccc(NCc2n[nH]c(=S)n2C2CCCCC2)c1	i	i	?	12.6µM
COc1cc(C(O)CO)ccc1O (configuration not stated)	?	i[18.4 µM]	nt	i
SMILES	Sm TGR block	RE007 growth inh	LmPK inh	Tb PYK inh
CC(CSC(=O)c1ccccc1)C(=O)N1C[C@@H](Sc2ccccc2)C[C@H]1C(=O)O (some centres not stated)	nt	nt	nt	i
Cc1nnc(NC(=O)CSc2ccc(-c3ccco3)nn2)s1	14.1µM	i	i	i
CCOc1ccc(NC(=O)Cn2cc(C(=O)c3ccc(F)cc3)c(=O)c3cc4c(cc32)OCCO4)cc1	i	nt	nt	i
Cc1ccc(CNc2ccc(O)cc2)cc1	11.2µM	i	i	i
CC(=O)Nc1ccc(NC(=O)CSc2nc(N)c(NC(=O)c3ccccc3F)c(=O)[nH]2)cc1	89.1µM	i	i	i
CC(C)(C)C1c2[nH]c3ccccc3c2CCN1CCCn1cccn1 (configuration not stated)	40µM	i	i	i
COc1cccc(C(=O)C(C#N)=C(SC)SC)c1	12.6µM	i	i	i
CCNC(=O)c1c(NC(=O)c2nc(S(=O)(=O)CC)ncc2Cl)sc2c1CCCC2	i	nt	nt	i
O=C(Cn1cnc2c(nnn2-c2ccc(F)cc2)c1=O)NCc1ccco1	79.4µM	i	i	i
Cc1ccc(-n2ncc3c(NCCc4ccccc4)ncnc32)cc1Cl	i	nt	nt	i
COc1cccc(Cn2c(=O)c(-c3cccc(Cl)c3)nc3cncnc32)c1	nt	nt	nt	i
Cc1cccc(OCCOc2ccccc2C=C(C#N)C#N)c1	2.51µM	i	i	i
Cc1ccc(C(=O)O)cc1-n1c(C)ccc1-c1ccccc1	31.6µM	nt	nt	i
CC[N+]1(C)CCC(O)(/C=C/c2ccccc2)C(C(=O)/C=C/c2ccccc2)C1 (configuration not stated)	nt	8.91µM	nt	i
CC(C)Sc1nc(SCC(=O)NCc2ccco2)c2c3c(sc2n1)COC(C)(C)C3	28.2µM	i	i	i
Oc1c(CN2CCOCC2)cc(COCc2ccccc2)c2cccnc12	45µM	i	i	i
COCCn1nnnc1C(c1cc2c(C)cc(C)cc2[nH]c1=O)N1CCCCCC1 (configuration not stated)	13µM	i	i	i
CCN(c1ccccc1)S(=O)(=O)c1ccc2c(c1)OCCO2	nt	i	nt	i
O=c1cc(CO)oc(C(Nc2ccccn2)c2ccccc2Cl)c1O (configuration not stated)	?	i	i	i
COc1ccc(C(=O)OCC(=O)Nc2ccc3c(c2)OCO3)cc1S(=O)(=O)N1CCOCC1	i	i	nt	i
Cc1ccc2c(=O)c(C(=O)c3ccccc3)cn(CC(=O)Nc3ccc4c(c3)OCCO4)c2n1	i	nt	nt	i
O=C(NNc1ccccc1)c1ccccc1	nt	i	nt	i
CC1=C(C)C(=O)C(C(CCCCCC(=O)O)c2ccccc2)=C(C)C1=O (configuration not stated)	nt	nt	nt	i
Cc1ccc(S(=O)(=O)NCCSc2nnnn2-c2ccc(C(N)=O)cc2)cc1	i	i	i	i
O=C(Nc1cccc(C(F)(F)F)c1)c1ccc(F)c(S(=O)(=O)N2CCc3ccccc3C2)c1	i	nt	nt	i
SMILES	Sm TGR block	RE007 growth inh	LmPK inh	Tb PYK inh
O=C(CNC(=O)CNC(=O)c1ccc(Cl)cc1Cl)NCc1cccc(Cl)c1	i	i	i	i
COCC(=O)N(CCc1ccccc1)Cc1cc2cc(C)ccc2nc1Cl	39.8µM	i	i	i
COc1ccc(C(=O)N(c2ccc(OC)cc2)S(=O)(=O)c2cccs2)cc1	i	i	i	i
CC(C(Sc1ccccc1N)c1ccccc1)[N+](=O)[O-] (configuration not stated)	i	i	i	25µM
COc1ccc(Cl)cc1NC(=S)NCCN1CCOCC1	nt	i	i	i
C/C(=N/NS(=O)(=O)c1cccc([N+](=O)[O-])c1)c1c[nH]c2ccccc12	44.7µM	i	i	i
O=c1cc(CO)oc(C(Nc2ccccn2)c2ccsc2)c1O (configuration not stated)	11µM	nt	i	nt
CCCOC(=O)c1ccccc1	nt	nt	nt	i
Cn1c2cc([N+](=O)[O-])sc2c2cnn(Cc3ccccc3F)c(=O)c21	i	nt	nt	nt
